Structures are written as SMILES. The panel holds about 83,000 compounds, 20% with a hit somewhere; the sample as a whole holds those more often.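 Note: values are percent growth. 100 is the growth of untreated cells, values between 100 and 0 indicate rising inhibition; between -100 and 0 indicates cell death.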 Unmarked numbers belong to inactive results. Active and inactive are the calls of the source. Rule for the calls: active = growth percent below 10; inactive = the rest.

The assay concerns HOP-92 NSCLC. The experiment in a line: NCI-60 one-dose screen, 48 h (100 = growth as untreated, 0 = no growth, -100 = all killed). Conditions: 10 µM unless noted.
Consider `CS(=O)(=O)Nc1cc(-c2ccc3ncnc(Nc4ccc5c(cnn5Cc5ccc(F)cc5)c4)c3c2)cnc1Cl`, for which the growth was -17.5% (active).
As for `CCSc1nc2scc(C)c2c(=O)[nH]1`, the figure is 101%.
The value for `Fc1cccc(Oc2ccc(Nc3ncnc4ccc(OCCCN5CCOCC5)cc34)cc2Cl)c1` was 54.3%.
The value for `O=C(Nc1cccc2ccccc12)NC1CC1` was 99%; that for `Clc1ccc2c(NC3CCC(N4CCOCC4)CC3)ccnc2c1` (configuration not stated) was 48.7%; that for `Cc1cc(N2CCN(CCNc3ccnc4cc(Cl)ccc34)CC2)nc(N2CCOCC2)n1` was 47.7%.
On to `c1cnc2c(-c3nc4ccc5[nH]ncc5c4c4c3CCCC4)c[nH]c2c1`, for which the growth is 40.6%.
In the case of `O=C(O)c1ccc(-n2cc(/C=N/Nc3ccccc3)c(-c3ccc(F)cc3F)n2)cc1`, the growth was 83.5%.
`C=C(CBr)[C@@H]1CC[C@]2(C(=O)O)CC[C@]3(C)[C@H](CC[C@@H]4[C@@]5(C)CCC(=O)C(C)(C)[C@@H]5CC[C@]43C)[C@@H]12`: the growth was 72.3%.
As for `O=C(CSC(=S)n1cnnc1)NC(=O)c1ccccc1`, the figure is 101%.
Turning to `CC(C)(C)CC(C)(C)NC(=O)Nc1ncccc1OCc1ccccc1`, the growth was 87.7%.
In the case of `Oc1ccc(Cl)cc1/C=N\NC(=S)N/N=C/c1cc(Cl)ccc1O`, the growth is 40.1%.
Consider `CCc1ncnc2c1ccn2C(C)c1ccc(OC)c(F)c1` (configuration not stated), for which the growth is 43.2%.
Regarding `C/C(=N\O)c1ccc(Cl)cc1`, the growth is 65.3%.
The value for `CN(C)CCNC(=O)c1cc2c3cc(Cl)ccc3[nH]c2c2ncccc12` was 2.92% (active).
As for `O=C(/C=C/c1ccco1)Nc1ncc(Cc2cccc(C(F)(F)F)c2)s1`, the figure is 64.3%.
The value for `Cc1cc(S(=O)(=O)/N=C(\N)n2nc(C)c(C)c2C)c(SCc2ccccc2)cc1Cl` was 50.3%.
With `CN(c1cc2ncc(=O)[nH]c2cc1NC(N)=NCc1ccc(Cl)cc1)C1CCCCC1`, the growth is 28%.
The value for `COc1cc(-c2nc3sccn3c2-c2ccnc(NCCNS(=O)(=O)c3ccccc3)n2)ccc1F` was 47.8%; that for `O=C(Nc1cccc(-c2ccc(N3CCOCC3)nn2)c1)Nc1cccc(C(F)(F)F)c1` was 58.6%; that for `COCCNC(=O)Nc1ccc2nc(-c3cccs3)c(-c3cccs3)nc2c1` was 80.8%.
As for `O=C1/C=C/[C@@H](O)[C@@H]2C[C@@H](O)C[C@H]2/C=C/CCC[C@H](CCc2ccccc2)O1`, the figure is -16.5% (active).
The value for `CC(=O)Oc1ccc(/C(=C(\C)c2ccc(Cl)cc2)c2ccc(OCCN3CCCCC3)cc2)cc1` was 49.4%; that for `N#Cc1nc(-c2ccc(F)cc2)oc1S(=O)(=O)N1CCOCC1` was 94.6%.
Consider `C#CCNC(=O)[C@H](CC)[C@H]1CC[C@H](C)[C@H]([C@@H](C)[C@H](O)[C@H](C)C(=O)[C@H](CC)C2O[C@]3(C=CC(=O)[C@]4(CC[C@@](C)([C@H]5CC[C@](O)(CC)[C@H](C)O5)O4)O3)[C@H](C)C[C@@H]2C)O1` (some centres not stated), for which the growth is 13.2%.
With `COc1ccc(CNc2c3ccccc3nc3ccccc23)cc1`, the growth was 24.6%.
As for `Clc1cc(Cl)c(Cl)c(-c2nnc(SCc3ccncc3Br)o2)c1`, the figure is 84.4%.

These data come from PubChem BioAssay (NCI).
